Results filed as inconclusive are left out. The source made the active and inactive calls. Unless noted, the call rests on the fitted dose curve; in most records, active means well fitted curve in the direction sought with a large enough effect in the repeat runs; inconclusive means weak or mixed curves; inactive means no such curve, though single readings can be large; an effect the other way counts as inactive or inconclusive.
Experiments:
[1] = molecular target: Thyrotropin receptor (Homo sapiens) (UniProt P16473); assay: qHTS assay to identify small molecule antagonists of the thyroid stimulating hormone receptor (TSHR) signaling pathway (AID 1259385; calls by dose curve; further: nearly all actives have a fitted effect of over 20% in size)
Sequence of Thyrotropin receptor (Homo sapiens) (P16473 whole entry, looked up): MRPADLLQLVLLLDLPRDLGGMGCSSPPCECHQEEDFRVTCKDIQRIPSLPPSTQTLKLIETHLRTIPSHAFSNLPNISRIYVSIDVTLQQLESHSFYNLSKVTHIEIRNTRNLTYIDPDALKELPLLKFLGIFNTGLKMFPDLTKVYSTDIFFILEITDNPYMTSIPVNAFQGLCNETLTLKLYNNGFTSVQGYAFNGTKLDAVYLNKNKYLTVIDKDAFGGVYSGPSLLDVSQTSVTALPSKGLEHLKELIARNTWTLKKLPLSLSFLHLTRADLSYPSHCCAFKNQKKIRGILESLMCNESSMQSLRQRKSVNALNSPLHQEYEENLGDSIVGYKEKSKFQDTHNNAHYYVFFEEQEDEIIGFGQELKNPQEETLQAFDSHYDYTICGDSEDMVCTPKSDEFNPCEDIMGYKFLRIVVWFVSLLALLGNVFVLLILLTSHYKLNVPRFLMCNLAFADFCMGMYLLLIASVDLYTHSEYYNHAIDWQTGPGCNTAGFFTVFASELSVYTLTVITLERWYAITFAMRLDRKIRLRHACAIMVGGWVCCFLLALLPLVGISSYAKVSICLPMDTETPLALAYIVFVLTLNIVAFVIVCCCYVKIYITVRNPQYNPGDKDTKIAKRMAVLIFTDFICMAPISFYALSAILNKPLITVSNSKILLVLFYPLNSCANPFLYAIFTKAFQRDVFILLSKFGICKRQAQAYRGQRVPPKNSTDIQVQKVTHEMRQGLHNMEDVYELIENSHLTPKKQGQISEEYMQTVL
Summary of the method: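 TSHR-HEK293 cells were plated and held 18 h at 37C/5% CO2, then given compound plus Ro20-1724 and stimulated with TSH at 1.5 ng/mL final. After 30 min at room temperature, cAMP was detected with cAMP-d2/anti-cAMP-cryptate (1 h) by fluorescence.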

[2] = qHTS assay to identify small molecule agonists of the estrogen receptor alpha (ER-alpha) signaling pathway in the presence of an antagonist - cell viability counter screen (AID 1259386);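 further: cells exposed to compounds for 22 h at 37 °C before the viability read; nearly all actives have a fitted effect of over 30% in size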; further: potency means the concentration at half of the fitted maximal effect; on activity change, negative = cytotoxicity: series mostly up to about 92 µM
Summary of the method: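 Cell viability in VM7Luc4E2 cells (endogenous full-length ER-alpha) measured by CellTiter-Fluor fluorescence in the same wells as the luciferase screen. Cells pre-cultured 5 days in charcoal-stripped serum, then treated 22 h with compounds at 15 concentrations plus 10.0nM ICI-182,780.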

[3] = qHTS assay to identify small molecule antagonists of the progesterone receptor (PR) signaling pathway - cell viability counter screen (AID 1346798); further: nearly all actives have a fitted effect of over 50% in size; further: potency means the concentration at half of the fitted maximal effect; on activity change, negative = cytotoxicity: series mostly up to about 92 µM
Summary of the method: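 Counter screen for cytotoxicity: viability of PR-UAS-bla HEK293T cells was measured with CellTiter-Glo luminescence following 16 hr compound exposure in the presence of R5020.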

[4] = qHTS assay to identify small molecule agonists of the progesterone receptor (PR) signaling pathway - cell viability counter screen (AID 1346799; calls by dose curve; further: nearly all actives have a fitted effect of over 45% in size; further: potency means the concentration at half of the fitted maximal effect)
Summary of the method: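 Cells (PR-UAS-bla HEK293T) are plated at 3,000/well in 2% charcoal-stripped FBS medium, rested 6 hr, dosed and incubated 16 hr at 37C. CellTiter-Glo is then added and luminescence measured after 30 min at room temperature.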

[5] = qHTS assay to identify small molecule antagonists of the TGF-beta/Smad signaling pathway - cell viability counter screen (AID 1346824); further: nearly all actives have a fitted effect of over 50% in size
Summary of the method: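 SBE-bla HEK 293T cells were plated overnight at 37 C, then given compounds in DMSO plus TGF-beta1 (added as 0.25 ng/mL solution) for 5 hr. After the bla read, CellTiter-Glo was added to the same wells and luminescence read after 30 min at room temperature.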

[6] = qHTS assay to identify small molecule agonists of the TGF-beta/Smad signaling pathway - cell viability counter screen (AID 1346829); further: top concentration of the series differs between compounds; nearly all actives have a fitted effect of over 45% in size
Summary of the method: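 Compound-treated SBE-bla HEK 293T cells (5 hr, 37 C) were assessed for viability with CellTiter-Glo in parallel with the reporter read.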

[7] = qHTS assay to identify small molecule agonists of the TGF-beta/Smad signaling pathway (AID 1346859; active means well fitted activation curve with a large enough effect in the signal ratio in the repeat runs, not every such curve was filed as active; the % refers to the signal ratio; further: series mostly up to about 77 µM)
Summary of the method: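 Reporter line: HEK 293T with stably integrated SBE-controlled beta-lactamase. Compound exposure lasts 5 hr at 37 C and 5% CO2; substrate loading follows for 2 hr at room temperature, with emission read at 460 and 530 nm.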

[8] = molecular target: Thyrotropin-releasing hormone receptor (Homo sapiens) (UniProt P34981); assay: qHTS assay to identify small molecule antagonists of the thyrotropin-releasing hormone receptor (TRHR) signaling pathway (AID 1346877; active means well fitted inhibition curve with a large enough effect in the repeat runs, not every such curve was filed as active; further: series mostly up to about 51 µM)
Sequence of Thyrotropin-releasing hormone receptor (Homo sapiens) (P34981 whole entry, looked up): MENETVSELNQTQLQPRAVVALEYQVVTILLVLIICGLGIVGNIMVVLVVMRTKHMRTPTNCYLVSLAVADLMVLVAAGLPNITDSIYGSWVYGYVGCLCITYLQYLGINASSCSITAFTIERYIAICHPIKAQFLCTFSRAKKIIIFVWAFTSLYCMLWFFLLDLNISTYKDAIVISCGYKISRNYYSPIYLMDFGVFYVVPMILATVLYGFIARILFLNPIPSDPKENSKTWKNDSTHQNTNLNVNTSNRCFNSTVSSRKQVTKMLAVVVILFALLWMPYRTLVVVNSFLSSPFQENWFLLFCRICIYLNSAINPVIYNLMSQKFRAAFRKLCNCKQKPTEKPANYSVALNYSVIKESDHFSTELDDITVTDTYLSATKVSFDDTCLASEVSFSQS
Summary of the method: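 TRHR-expressing HEK293 cells loaded with calcium dye for 2 h at 37 C; compounds pre-incubated 5 min at room temperature before TRH challenge at 1 nM final. Intracellular calcium fluorescence read kinetically for 3 min; 15 concentrations in triplicate.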

[9] = molecular target: Thyrotropin-releasing hormone receptor (Homo sapiens) (UniProt P34981); assay: qHTS assay to identify small molecule agonists of the thyrotropin-releasing hormone receptor (TRHR) signaling pathway (AID 1346891; calls by dose curve; further: series mostly up to about 58 µM)
Summary of the method: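 Cells: TRHR-Hek293, seeded and incubated 18 h. Dye loading: 2 h at 37 °C. Compound added from DMSO stock by pin tool. Read-out: kinetic calcium fluorescence over 3 min.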

[10] = Human pregnane X receptor (PXR) small molecule agonists, qHTS cell viability counter screen (AID 1346977); further: nearly all actives have a fitted effect of over 50% in size; further: potency means the concentration at half of the fitted maximal effect
Summary of the method: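 Cytotoxicity counter screen run in the same wells as the PXR luciferase assay, using PXR-Luc HepG2 cells in charcoal-stripped serum medium. Viability: CellTiter-Fluor fluorescence after 24hr compound treatment.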

[11] = Caspase-3/7 induction in HepG2 cells by small molecules, qHTS assay (AID 1346978); further: nearly all actives have a fitted effect of over 15% in size
Summary of the method: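 Wild-type HepG2 cells (2,000/well) were settled 5 h at 37 C, 5% CO2, then exposed to compounds in DMSO for 17 h. Caspase-3/7 activity was read by luminescence 30 min after adding Caspase-Glo 3/7 reagent at room temperature.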

[12] = Caspase-3/7 induction in CHO-K1 cells by small molecules, qHTS cell viability counter screen (AID 1346979); further: nearly all actives have a fitted effect of over 35% in size; further: potency means the concentration at half of the fitted maximal effect
Summary of the method: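 Cytotoxicity counter screen run in parallel with the caspase-3/7 assay: CHO-K1 cells, 16hr compound treatment at 37C, then CellTiter-Fluor for 1hr before fluorescence reading.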

[13] = Caspase-3/7 induction in CHO-K1 cells by small molecules, qHTS assay (AID 1346980); further: nearly all actives have a fitted effect of over 15% in size
Summary of the method: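 Wild-type cells were seeded at 1,500 per well and settled 5 hr at 37 C, 5% CO2, then exposed to DMSO-dissolved compounds for 17 hr. Caspase-Glo 3/7 reagent was added, and luminescence was read after 30min at room temperature.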

[14] = Caspase-3/7 induction in HepG2 cells by small molecules, qHTS cell viability counter screen (AID 1346981); further: nearly all actives have a fitted effect of over 30% in size; further: potency means the concentration at half of the fitted maximal effect; on activity change, negative = cytotoxicity: series mostly up to about 92 µM
Summary of the method: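 Wild-type HepG2 cells, 2,000/well, settled 5 hr at 37 C, 5% CO2 before compound addition. Viability read by CellTiter-Fluor fluorescence, reagent added after 16 hr compound exposure, then 1 hr at 37C, in the same wells as the caspase read.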

[15] = molecular target: Nuclear receptor subfamily 1 group I member 2 (Homo sapiens) (UniProt O75469); assay: Human pregnane X receptor (PXR) small molecule agonists, qHTS assay (AID 1346982); further: nearly all actives have a fitted effect of over 35% in size; further: potency means the concentration at half of the fitted maximal effect
Sequence of Nuclear receptor subfamily 1 group I member 2 (Homo sapiens) (O75469 whole entry, looked up): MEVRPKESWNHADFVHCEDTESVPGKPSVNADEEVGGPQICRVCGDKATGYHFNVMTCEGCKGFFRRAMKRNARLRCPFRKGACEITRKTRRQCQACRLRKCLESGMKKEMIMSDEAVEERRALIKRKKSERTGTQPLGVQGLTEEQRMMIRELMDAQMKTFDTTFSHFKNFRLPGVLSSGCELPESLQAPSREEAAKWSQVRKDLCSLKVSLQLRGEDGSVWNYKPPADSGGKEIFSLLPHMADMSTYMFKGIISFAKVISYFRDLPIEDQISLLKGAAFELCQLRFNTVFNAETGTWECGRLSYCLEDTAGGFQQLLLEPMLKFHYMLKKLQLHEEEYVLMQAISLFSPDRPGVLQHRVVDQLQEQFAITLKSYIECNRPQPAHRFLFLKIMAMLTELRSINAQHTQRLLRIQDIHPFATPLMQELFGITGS
Summary of the method: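 PXR-Luc HepG2 reporter cells (CYP3A4-driven luciferase) in 5% charcoal-stripped FBS medium, plated 5 h before compound addition, then treated 24 h at 37C. Luciferase read by ONE-Glo luminescence after 30 min at room temperature.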

[16] = molecular target: Progesterone receptor (Homo sapiens) (UniProt P06401); assay: qHTS assay to identify small molecule agonists of the progesterone receptor (PR) signaling pathway (AID 1346784; calls by dose curve; further: nearly all actives have a fitted effect of over 30% in size)
Sequence of Progesterone receptor (Homo sapiens) (P06401 whole entry, looked up): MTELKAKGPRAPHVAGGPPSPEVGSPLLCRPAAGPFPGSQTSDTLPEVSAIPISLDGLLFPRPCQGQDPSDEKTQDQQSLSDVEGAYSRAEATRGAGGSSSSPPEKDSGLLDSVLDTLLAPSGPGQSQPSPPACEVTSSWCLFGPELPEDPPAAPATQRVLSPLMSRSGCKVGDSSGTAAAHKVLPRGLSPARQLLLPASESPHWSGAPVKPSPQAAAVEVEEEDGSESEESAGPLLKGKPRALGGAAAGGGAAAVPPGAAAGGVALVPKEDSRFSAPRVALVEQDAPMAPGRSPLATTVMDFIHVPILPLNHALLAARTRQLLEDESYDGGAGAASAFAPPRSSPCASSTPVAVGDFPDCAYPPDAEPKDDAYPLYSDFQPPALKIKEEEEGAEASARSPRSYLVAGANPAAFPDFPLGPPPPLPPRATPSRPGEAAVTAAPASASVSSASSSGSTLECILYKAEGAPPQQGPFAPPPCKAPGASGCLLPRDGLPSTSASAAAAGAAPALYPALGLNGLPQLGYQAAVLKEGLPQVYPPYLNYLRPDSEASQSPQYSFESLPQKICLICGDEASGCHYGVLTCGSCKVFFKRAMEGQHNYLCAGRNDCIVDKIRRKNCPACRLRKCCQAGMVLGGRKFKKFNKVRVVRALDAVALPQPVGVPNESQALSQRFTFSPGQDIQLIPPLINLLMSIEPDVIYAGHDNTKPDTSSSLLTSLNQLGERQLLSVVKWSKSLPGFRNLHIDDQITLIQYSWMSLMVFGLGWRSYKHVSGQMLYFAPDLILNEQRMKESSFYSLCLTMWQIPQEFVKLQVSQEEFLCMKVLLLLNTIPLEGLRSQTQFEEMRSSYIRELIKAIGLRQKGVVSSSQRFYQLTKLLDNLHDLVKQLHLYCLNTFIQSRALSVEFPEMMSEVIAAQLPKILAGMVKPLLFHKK
Summary of the method: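 Cells (PR-UAS-bla HEK 293T, GripTite) were plated in assay medium containing 2% charcoal-stripped FBS and incubated 6 hr. Test compounds in DMSO were added for 16 hr at 37C. FRET substrate was then loaded for 2 hr at room temperature before fluorescence reading.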

[17] = molecular target: Progesterone receptor (Homo sapiens) (UniProt P06401); assay: qHTS assay to identify small molecule antagonists of the progesterone receptor (PR) signaling pathway (AID 1346795; active means well fitted inhibition curve with a large enough effect in the signal ratio in the repeat runs, not every such curve was filed as active; the % refers to the signal ratio)
Summary of the method: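 Antagonist mode: compounds tested against 1 nM (final) promegestone stimulation in HEK293T cells expressing PR-UAS-bla reporter, 16 hr at 37C, 5% CO2; beta-lactamase activity detected via B/G FRET substrate after 2 hr at room temperature.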

[18] = molecular target: Nuclear receptor subfamily 1 group I member 2 (Rattus norvegicus) (UniProt Q9R1A7); assay: Rat pregnane X receptor (rPXR) activation by small molecules, qHTS assay (AID 1346983); conditions: rPXR luciferase reporter cells, One-Glo luminescence, 24 h; max activation: hits give high values; further: nearly all actives have a fitted effect of over 20% in size
Sequence of Nuclear receptor subfamily 1 group I member 2 (Rattus norvegicus) (Q9R1A7 whole entry, looked up): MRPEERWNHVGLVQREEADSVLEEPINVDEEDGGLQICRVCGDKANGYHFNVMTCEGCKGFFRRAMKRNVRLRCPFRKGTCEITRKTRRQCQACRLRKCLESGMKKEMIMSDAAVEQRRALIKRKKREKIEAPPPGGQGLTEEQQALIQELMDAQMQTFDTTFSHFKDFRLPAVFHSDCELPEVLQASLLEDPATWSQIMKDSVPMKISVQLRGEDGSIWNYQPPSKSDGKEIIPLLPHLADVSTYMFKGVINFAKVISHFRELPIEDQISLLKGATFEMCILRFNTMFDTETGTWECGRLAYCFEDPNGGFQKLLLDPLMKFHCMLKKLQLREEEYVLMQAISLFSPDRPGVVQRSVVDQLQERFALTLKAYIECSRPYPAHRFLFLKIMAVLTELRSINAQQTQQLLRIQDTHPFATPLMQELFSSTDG
Summary of the method: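 Cell-based rPXR luciferase reporter assay, 2,000 cells per well, rested 5hr at 37 C before compound addition in DMSO, then 24 hr at 37 C. One-Glo reagent was added and luminescence read after 30 min at room temperature.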

[19] = molecular target: Nuclear receptor subfamily 1 group I member 2 (Homo sapiens) (UniProt O75469); assay: CYP3A4 induction through human pregnane X receptor (PXR) by small molecules, qHTS assay (AID 1346984); further: nearly all actives have a fitted effect of over 40% in size
Summary of the method: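 DPX-2 HepG2 cells carrying a PXR response element and CYP3A4-promoter luciferase construct, treated with compounds 24 hr at 37C. Then P450-Glo CYP3A4 Luciferin-IPA substrate (3uM final) for 3 hr at 37C, One-Glo added, luminescence read.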

[20] = molecular target: Nuclear receptor subfamily 1 group I member 2 (Homo sapiens) (UniProt O75469); assay: Human pregnane X receptor (PXR) activation by small molecules, qHTS assay (AID 1346985); further: nearly all actives have a fitted effect of over 40% in size
Summary of the method: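 DPX-2 cells (HepG2 co-transfected with a PXR response element and a CYP3A4-promoter luciferase construct) were seeded at 2,000 per well, rested 5 hr at 37C, then exposed to DMSO-dissolved compounds for 24 hr. Activation was read as luciferase luminescence.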
On the % scale 0 is the no-effect control and ±100 the full control effect.

CCC(C)C1N=C(C)C(C)S1 (configuration not stated)
inactive: Potency [1] | Potency [2] | Potency [3] | Potency [4] | outcome [5] | outcome [6] | outcome [7] | outcome [8] | outcome [9] | Potency [10] | Potency [11] | Potency [12] | Potency [13] | Potency [14]
active: Potency [15] 34.4 µM

CC(C)C/C=C(\C=O)c1ccccc1
active: Potency [15] 30.6 µM
inactive: Potency [1] | Potency [16] | Potency [17] | Potency [3] | Potency [4] | outcome [5] | outcome [6] | outcome [7] | outcome [8] | outcome [9] | Potency [11]

O=C1c2ccccc2C(=O)C1c1ccc2cc(S(=O)(=O)O)cc(S(=O)(=O)O)c2n1
inactive: Potency [1] | outcome [5] | outcome [6] | outcome [7] | outcome [8] | outcome [9] | Potency [11] | Potency [15]
active: Potency [2] 26.3 µM | Potency [3] 20.9 µM | Potency [4] 18.6 µM | Potency [10] 37.2 µM | Potency [12] 33.1 µM | Potency [14] 33.1 µM

CC(=O)Oc1cccc2c1C(=O)c1c(OC(C)=O)cc(C(=O)O)cc1C2=O
inactive: Potency [1] | outcome [5] | outcome [6] | outcome [8] | outcome [9] | Potency [11] | Potency [13] | Potency [15]
active: Potency [2] 29.8 µM | Potency [10] 29.8 µM | Potency [12] 29.8 µM | Potency [14] 29.8 µM

CCC(CC)C(=O)O
inactive: Potency [2] | Potency [16] | Potency [17] | Potency [3] | Potency [4] | outcome [5] | outcome [6] | outcome [7] | outcome [8] | outcome [9] | Potency [10] | Potency [13] | Potency [14] | Potency [15]

CCOC(C)OCC
inactive: Potency [2] | Potency [16] | Potency [17] | Potency [3] | Potency [4] | outcome [5] | outcome [6] | outcome [7] | outcome [8] | outcome [9] | Potency [12] | Potency [13] | Potency [14] | Potency [15] | max activation [18] -4.85% | Potency [19] | Potency [20]

CC1=CC(=C(c2ccc(N)cc2)c2ccc(N)cc2)C=CC1=N
inactive: activity change, negative = inhibition [1] 0.722% [at 8.39 µM] | activity change, negative = inhibition [17] 5.6% [at 8.39 µM] | activity change, negative = cytotoxicity [3] 5.81% [at 8.39 µM] | activity change, negative = cytotoxicity [4] 0% [at 8.39 µM] | viability change, negative = cytotoxic [5] 12% [at 6.97 µM] | activity change, negative = cytotoxicity [6] 4.82% [at 6.97 µM] | activation [7] 8.28% [at 6.97 µM] | caspase activation [11] 0.381% [at 8.39 µM] | caspase-3/7 activation [13] 1.62% [at 8.39 µM] | activation [15] -7.87% [at 8.39 µM] | max activation [18] -21.7% | Potency [19] | Potency [20]

CCCCCCCCCCCCCCCCCCCl
inactive: activity change, negative = cytotoxicity [2] -0.0193% [at 8.39 µM] | activation [16] -0.486% [at 8.39 µM] | activity change, negative = inhibition [17] 7.9% [at 8.39 µM] | activity change, negative = cytotoxicity [3] -19.4% [at 8.39 µM] | activity change, negative = cytotoxicity [4] -1.64% [at 8.39 µM] | viability change, negative = cytotoxic [5] -4.8% [at 6.97 µM] | activity change, negative = cytotoxicity [6] 3.73% [at 6.97 µM] | activation [7] 1.95% [at 6.97 µM] | activation [9] -0.417% [at 5.23 µM] | activity change, negative = cytotoxicity [10] -2.79% [at 8.39 µM] | caspase activation [11] 0.121% [at 8.39 µM] | caspase-3/7 activation [13] -1.95% [at 8.39 µM] | activity change, negative = cytotoxicity [14] -0.332% [at 8.39 µM] | activation [15] 17.1% [at 8.39 µM]

COC(=O)c1cc(Cl)ccc1[N+](=O)[O-]
inactive: Potency [2] | Potency [16] | Potency [17] | Potency [3] | Potency [4] | outcome [5] | outcome [6] | outcome [7] | outcome [8] | outcome [9] | Potency [10] | Potency [11] | Potency [12] | Potency [13] | Potency [14]

CO[C@@H]1COCC[C@@H]1N[C@@H]1CC[C@@](C(=O)N2CCc3ncc(C(F)(F)F)cc3C2)(C(C)C)C1
inactive: Potency [1] | Potency [2] | Potency [3] | outcome [5] | outcome [6] | outcome [7] | outcome [9] | Potency [10] | Potency [11] | Potency [12] | Potency [13] | Potency [14] | Potency [15]

CCn1nc(Cc2ccccc2)cc1C1CCN(C[C@H]2C[C@H](N(C)[C@@H](C(=O)O)C(C)C)C[C@@H]2c2cccc(F)c2)CC1
inactive: Potency [1] | Potency [2] | Potency [3] | Potency [4] | outcome [6] | outcome [8] | outcome [9] | Potency [11] | Potency [12] | Potency [15]

CCCCCCCCOCCCN
inactive: Potency [1] | Potency [16] | Potency [17] | Potency [3] | outcome [6] | outcome [8] | outcome [9] | Potency [11] | Potency [12] | Potency [14] | Potency [15]
active: Potency [10] 61.1 µM

Cc1cccc(C)c1NC(=O)CN1CCCC1
inactive: Potency [1] | Potency [2] | Potency [3] | Potency [4] | outcome [5] | outcome [6] | outcome [7] | Potency [10] | Potency [13] | Potency [14] | Potency [15] | max activation [18] -2.58% | Potency [19] | Potency [20]

O=c1[nH][nH]c2ccccc12
inactive: Potency [1] | Potency [2] | Potency [3] | Potency [4] | outcome [5] | outcome [6] | outcome [7] | outcome [8] | outcome [9] | Potency [10] | Potency [11] | Potency [12] | Potency [13] | Potency [14] | Potency [15]

CC(C)NC(=O)c1ccccc1N
inactive: Potency [1] | Potency [2] | Potency [3] | outcome [5] | outcome [6] | outcome [7] | outcome [8] | outcome [9] | Potency [12] | Potency [13] | Potency [14] | Potency [15]

From PubChem BioAssay (Tox21)
